# Inconclusive results are not listed. Unmarked numbers belong to inactive results. The source made the active and inactive calls. Calls come from the whole dose curve; as a rule, active = well fitted curve in the direction sought with a large enough effect; inconclusive = small, poorly fitted or top-dose-only effect, or another doubt; inactive = no such curve, though single readings can be large; an effect the other way counts as inactive or inconclusive.
# Biological target: Rap guanine nucleotide exchange factor 3 (Homo sapiens) (UniProt O95398)
# Assay: Counterscreen qHTS for antagonist of cAMP-regulated guanine nucleotide exchange factor 3 (EPAC1) (AID 1645888);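 note: fluorescence loss as bound BODIPY-GDP is released from Rap1B; % of control where 0% means no effect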
# Conditions: Rap1B-BODIPY-GDP nucleotide exchange, fluorescence; series mostly up to 154 µM; activity change, negative = inhibition: at the top concentration
# Method in brief: (§1)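 Rap1B-BODIPY-GDP 250 nM + GDP 50 uM; cpds 7-pt, final 9.74 nM–152 uM (activator mode) or from 7.32 nM upwards (inhibitor mode); RT; FI 480/540 nm at 5 and 30 min, then ± cAMP, reread.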
# Rap guanine nucleotide exchange factor 3 (Homo sapiens), sequence (O95398 whole entry, looked up): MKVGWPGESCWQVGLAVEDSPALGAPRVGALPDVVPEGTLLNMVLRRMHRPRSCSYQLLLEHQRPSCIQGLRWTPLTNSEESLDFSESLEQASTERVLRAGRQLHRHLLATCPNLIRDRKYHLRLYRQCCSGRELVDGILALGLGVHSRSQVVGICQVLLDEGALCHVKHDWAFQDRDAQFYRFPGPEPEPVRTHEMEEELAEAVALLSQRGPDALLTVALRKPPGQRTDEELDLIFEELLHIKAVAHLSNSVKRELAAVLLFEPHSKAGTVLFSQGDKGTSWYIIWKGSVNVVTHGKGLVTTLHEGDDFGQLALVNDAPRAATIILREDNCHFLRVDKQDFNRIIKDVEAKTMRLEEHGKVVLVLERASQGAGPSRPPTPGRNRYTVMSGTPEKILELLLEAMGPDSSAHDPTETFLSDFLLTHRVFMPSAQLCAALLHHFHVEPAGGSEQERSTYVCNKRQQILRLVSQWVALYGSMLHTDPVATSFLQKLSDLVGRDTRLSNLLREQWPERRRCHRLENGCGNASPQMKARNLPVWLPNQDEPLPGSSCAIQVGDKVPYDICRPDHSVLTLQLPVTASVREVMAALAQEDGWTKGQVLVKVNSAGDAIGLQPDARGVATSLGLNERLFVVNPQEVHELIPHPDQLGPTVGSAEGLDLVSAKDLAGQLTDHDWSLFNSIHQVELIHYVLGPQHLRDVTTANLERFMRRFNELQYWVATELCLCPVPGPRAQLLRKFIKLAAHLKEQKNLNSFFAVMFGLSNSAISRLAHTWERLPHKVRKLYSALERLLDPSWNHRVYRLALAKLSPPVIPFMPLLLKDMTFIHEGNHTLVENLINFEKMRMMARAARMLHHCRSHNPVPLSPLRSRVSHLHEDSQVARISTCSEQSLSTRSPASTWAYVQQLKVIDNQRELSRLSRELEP
row,SMILES,"activity change, negative = inhibition"
1,COc1ccc(C(=O)/C=C/c2ccccc2)c(OC)c1,-1.15%
2,Cc1ccccc1OCC(=O)Nc1ccc(C(=O)OCc2cc(=O)n3c(C)csc3n2)cc1,17.2%
3,O=C(/C=C/c1ccco1)Oc1cc(Br)cc(/C=N/NC(=O)c2ccccc2O)c1,-6.78%
4,Cc1nc([N+](=O)[O-])c(Br)n1Cc1ccc(Cl)c(Cl)c1,-2.07%
5,Cc1nc(NC(=O)c2c(-c3ccccc3)c(-c3ccccc3)nn(C)c2=O)sc1C,17.8%

# Biological target: Rap guanine nucleotide exchange factor 3 (Homo sapiens) (UniProt O95398)
# Assay: Counterscreen qHTS for agonist of cAMP-regulated guanine nucleotide exchange factor 3 (EPAC1) (AID 1645889); note: nearly all actives have a fitted effect of over 40% in size; note: potency is the fitted concentration of half-maximal effect; for activation: % of control where 0% means no effect
# Conditions: EPAC1 Rap1B-BODIPY-GDP exchange, fluorescence; series mostly up to 154 µM; activation: at the top concentration
# Method in brief: as §1
SMILES,activation,Potency
Cc1nc(N)sc1-c1csc(Nc2ncccn2)n1,11.6%,
O=C1OC(Cc2ccccc2)(c2ccccc2)c2ccccc21 (centres undefined),15.6%,
Cc1ccc(C2CC2/C(=N/O)c2ccc(F)cc2)cc1 (centres undefined),6.98%,
COc1ccc(OC)c(NC(=O)CSc2ncnc3sc(C)cc23)c1,7.45%,
Cc1ccc(SCC(=O)Nc2ccccc2N2CCOCC2)cc1,14.5%,
COc1ccccc1/C=C(/C(=O)OCC(=O)Nc1ccc(N(C)C)cc1)c1ccccc1,19.6%,
CC(C)(C)c1cc(NCCCn2ccnc2)n2ncc(-c3ccccc3)c2n1,3.69%,
CC(C)C(NC(=O)C1CC(=O)N(Cc2ccccc2)C1)c1nc2ccccc2[nH]1 (centres undefined),-4.59%,
N#CC1=C2N=C(N)c3c(sc4c3CCCCC4)N2C2=C(C(=O)CCC2)C1c1ccccc1 (centres undefined),25.7%,
Cc1ccc(CNC(=O)c2cccc3c2C(=O)c2ccc(N4CCCCC4)cc2S3(=O)=O)cc1,,11.2 µM (active)
Cc1cc(N(CCO)Cc2ccccc2)n2nc(-c3ccc(C(C)(C)C)cc3)nc2n1,23.1%,
Cc1cccc(Cn2nnc3c(=O)[nH]c(C4CCCN(C(=O)c5ccc(C(C)(C)C)cc5)C4)nc32)c1 (centres undefined),62.2%,
Cc1ccccc1OCC(=O)Nc1ccc(C(=O)OCc2cc(=O)n3c(C)csc3n2)cc1,12.1%,
Cc1nc(NC(=O)c2c(-c3ccccc3)c(-c3ccccc3)nn(C)c2=O)sc1C,-29.2%,

# Source: PubChem BioAssay (NCATS)
